Tested on: VDR:RXRa (NR concentration 270 nM, RXRa partner concentration 90 nM)
Assay: PBM binding z-score (relative to random genomic background probes); higher = stronger binding; sequences stand for … in GC…GCGATTGACAGCGTAGAATGAAGG
Method: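 Protein-binding microarray (Agilent 4x180K custom design, double-stranded 60-nt probes: 5' GC cap, 34-nt variable region, 24-nt constant primer region; full probe sequence given). Purified or IVT nuclear receptor:RXRα heterodimers (3:1 NR:RXRα, mostly 270:90 nM) or homodimers were incubated for 1 h in PBS with 2% milk and no ligand, then detected with Alexa488 antibodies. Fluorescence from o1-orientation probes (~5 replicates averaged) was converted to z-scores against 500 random hg19 background probes. Variable regions are seed direct-repeat (DR0–DR5) sites, all their single-nucleotide variants and half-site ablations.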

In order of rising PBM binding z-score:
1. CCGACTGGGGCAGAAAGCTTACCATACCATCCGG  -0.904
2. CCTCGGAGGACAGACGGTCAGAGCTGTCCGCTTT  -0.53
3. AGAATGAGCTTATACGTAGATCAGGGAAGAAAGT  -0.451
4. CCGACTGGGGCATTAGGTTACCATAAGCCAGCCC  -0.353
5. TCGAGTAGGGTACCAATGGGGCATTCAGCTTTCT  -0.337
6. CGAACTCGGTCAGAACAGGACAGTGAAGGATGAT  -0.191
7. ACAGACAGGTGAGTTAAGGTAACTCAGCTGGACG  -0.161
8. TCGAGTAGGTTACCAATGGGGCATTCTGCTTTCT  -0.0796
9. GCTAGTTGGTCAGTAAAAGGGCACACACCGGTCG  0.0154
10. CCGAGTAGGTTATGGTGCATTCAGGCAACGGTGA  0.0938
11. ACTAGCAGGCCAAGATTGGGTCACTCAAACAAAG  0.16
12. CCTCGGAGGACAGAAGTTCAGAGCTGTCCGCTTT  0.197
13. CTCGACAGGTCGTGCTCAGGTGAGTATACCAAAC  0.597
14. GCTATTAGTTGAAAGGGCAACCAAATGATTCTCG  0.604
15. CCGACTGGGGCCAAGGTTACCATACTCAGTACGA  0.63
16. CCGACTGGGGCAAAGGTTAGCATACTCAGTACGA  0.691
17. AGAATGAGTTTACCAAAGATCAGGGAAACGCTTG  1.05
18. CCTTACGAGTCACTGACAGGTTATAGCATTTGGA  1.06
19. AGAATCAGGTTATTAAGATCAGGGAATTGCGGTC  1.08
20. CCGACTGGGGCAGAAAGGTTAACATACCATCCGG  1.12
21. CGAACTAGGTCAAGGACGGTGAATCTCCGCACGC  1.14
22. ATCTCTAGATAACCAAGTTCAGTGAATGCCGAAC  1.16
23. AGAACGAGGGCACGCTAAGTTGATAGCAGAGTAG  1.65
24. CAAACTAGGTCAAGAGGCCAAAGTCCGCTTCCCG  2.16
25. TAGCCTAGGTCATGCGGGCAAGTATAGTGTCGGC  2.21
26. CCTAGCAGGCCAGGGTCACTCAAGCATTTCGCTT  2.48
27. AGTCATAGTTCATCTAGGTAACGTAAGATATGCT  2.54
28. TCGAATAGGTTAGTCGGGGCATTCAGCCAACATA  3.04
29. CCTACTGGGCCACGCAAGGTCATTGATTCAGTGA  3.62
30. TCTCGGAGGCCACGAAAGGTCAGAGCTCGACATC  3.62
31. CGTCAAAGTTCAAGGTAACGTTACAGAAAGCAGC  3.97
32. CGAACAAGGTCAAGGACAGTGAATCTCCGCACGC  4.11
33. TATACAGGGTCAAAGGCCGGAGTACGAATGTCGA  4.5
34. TTTACAGGGTCAAAGGCCAGAGTACGAATGTCGA  4.79
35. CGTCCAAGGTCAAGGTCAGTCAAAGAGACTCGAA  4.84
36. CAAACTAGGTCACAGAGGTCCAAGTCCGTGCGTA  5
37. CCTTAAGGGTCACTCCAGGTTATAGCATCGGAGT  5.13
38. ATCGAAAGGTCGACGAGGTGAGTACACACCGTTT  5.59
39. CGTCCAAGGTCAGAGAGGACAGTGAATGCCGAGT  5.85
40. CTACCAAGGTGAACAAGGTCGTTGAGTACTATTC  6.19
